Bioassay records from PubChem.
Compounds with a hit are over-represented: about 1.1% of the library has one in this group of screens.
HTR5A ag: activates human HTR5A in OPRM1-OPRD1 agonist counter-screen | P47898 | HTR5A agonist assay, luminescence, cell-based | activation, % at 9.3 µM | 340,000 compounds, 0.61% hits | AID 504692; in the data active means activation mostly above about 9.5%, no sharp cut-off; inactive means mostly below about 7.6%
Target sequence (P47898 whole entry, looked up): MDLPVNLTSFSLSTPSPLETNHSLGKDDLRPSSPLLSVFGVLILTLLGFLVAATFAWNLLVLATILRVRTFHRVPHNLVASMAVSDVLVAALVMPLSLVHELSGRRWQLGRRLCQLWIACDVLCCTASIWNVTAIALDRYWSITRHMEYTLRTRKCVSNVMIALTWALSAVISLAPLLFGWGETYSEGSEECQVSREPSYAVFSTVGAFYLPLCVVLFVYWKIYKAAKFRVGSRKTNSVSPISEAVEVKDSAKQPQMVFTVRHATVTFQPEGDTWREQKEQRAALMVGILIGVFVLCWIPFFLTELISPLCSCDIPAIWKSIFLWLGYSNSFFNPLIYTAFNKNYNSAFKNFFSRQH
MOR-DOR ag: agonists of human mu-delta opioid receptor heterodimerization; cells, OPRM1-OPRD1 heterodimerization, luminescence; activation, % at 9.3 µM; 340,000 compounds, 0.3% hits; in the data active means activation above about 18%
MOR-DOR inv ag-1: mu-delta opioid heterodimer inverse agonism. P35372+P41143. cell-based MOR-DOR heterodimer luminescence. inhibition, % at 9.3 µM. 340,000 compounds, 0.21% hits; in the data active means inhibition above about 22%, passing the limit was not always enough
HTR5A inv ag: HTR5A inverse agonism, opioid heterodimer counter-screen | P47898 | HTR5A cell line, luminescence | inhibition, % at 9.3 µM | 340,000 compounds, 0.083% hits; in the data active means inhibition mostly above about 23%, no sharp cut-off; inactive means mostly below about 18%
OPRM1-D1 inv cf: confirmation of human OPRM1-OPRD1 heterodimerization inverse agonists | inhibition, % at 9.3 µM | shares compounds with MOR-DOR inv ag-1 | 580 compounds, 20% hits | cells expressing OPRM1/OPRD1 heterodimer, luminescence; in the data active means inhibition above about 32%
HTR5A inv count: inverse agonist of human HTR5A in OPRM1-OPRD1 counter-screen; HTR5A-expressing cells, luminescence, inverse agonism; shares compounds with MOR-DOR inv ag-1; AID 504914; 580 tested, under 10 active; inhibition, % at 9.3 µM
MOR-DOR inv ag-2: inverse agonist of OPRM1-OPRD1 heterodimerization in HTR5A counter-screen; shares compounds with HTR5A inv ag; U2OS counter-screen cells, complementation luminescence; inhibition, % at 9.3 µM; 190 tested, under 10 active; AID 504912
HTR5A inv confrm: confirmation of human HTR5A inverse agonists. shares compounds with HTR5A inv ag. 190 tested, under 10 active. HTR5A-expressing cells, inverse agonism, luminescence. inhibition, % at 9.3 µM
Hits are given with their value; - = inactive; . = no result given. Unless noted, how the calls were made is not given here.

SMILES	HTR5A ag	MOR-DOR ag	MOR-DOR inv ag-1	HTR5A inv ag	OPRM1-D1 inv cf	HTR5A inv count	others
Cc1ccsc1/C=C/c1ccc2cccc(O)c2n1	-	-	-	32.1	.	.	MOR-DOR inv ag-2=-;HTR5A inv confrm=-
CC(=O)c1cccc2c(O)c(C3=Nc4ccccc4C3=O)[nH]c12	-	-	36	-	-	-
Cc1cc(C)nc(NNS(=O)(=O)c2c(F)cc(F)cc2Br)n1	-	-	31	-	-	-
Cc1nn(CCC(=O)NNC(=S)NCC(C)C)c(C)c1Br	-	-	74.7	-	-	-
CCCn1c2ccccc2c2nnc(SCC(=O)Nc3ncccn3)nc21	-	-	32	-	-	-
CCOC(=O)c1c(NC(=O)CC(C)C)sc(C(C)=O)c1C	-	-	-	-	.	.
COc1cc(/C=N/Nc2ccc(F)cc2F)cc(OC)c1O	-	-	32	-	-	-
COc1ccc(NC2=CC(c3cccc(OC)c3)N(c3ccc(OC)cc3)C2=O)cc1 (configuration not stated)	-	-	-	-	.	.
CC(C)[C@H](NC(=O)NCc1ccco1)C(=O)O	-	-	-	-	.	.
CCCCNC(=S)NNC(=O)c1cc(-c2ccncc2)nc2ccccc12	-	-	33	-	-	-
Cc1cc(Cl)ccc1NC(=S)NCCN1CCOCC1	-	-	-	-	.	.
COc1ccc(NC(=O)c2nc(S(=O)(=O)Cc3cccc(C)c3)ncc2Cl)c(OC)c1	-	-	35	-	-	-
Cc1ccc(C2C(C(=O)c3cc4ccccc4o3)=C(O)C(=O)N2CCN2CCOCC2)o1 (configuration not stated)	-	-	42	-	-	-
Cc1cc(C(=O)NNc2ccc(Cl)cc2)no1	-	-	35	-	-	-
O=C(NNC(=O)c1ccc2nc[nH]c2c1)c1ccccc1	-	-	-	-	.	.
CC1CCCCN1C(=O)CN1C(=O)c2ccccc2S1(=O)=O (configuration not stated)	-	-	-	-	.	.
COc1ccc(N(Cc2cc3cc(OC)ccc3[nH]c2=O)C(=O)C2CCCO2)cc1 (configuration not stated)	-	-	-	-	.	.
O=C(CNC(=O)C1CCCCC1)OCC(=O)c1cccc(Cl)c1	-	-	36	-	-	-
Cc1ccc(C(=O)COC(=O)CNC(=O)C(c2ccccc2)c2ccccc2)cc1[N+](=O)[O-]	-	-	66	-	41	-
O=C(NCc1ccccc1)C1CCN(S(=O)(=O)c2cc([N+](=O)[O-])ccc2Cl)CC1	-	-	-	-	.	.
CSc1ccccc1NC(=O)CN(C)C(C)C(=O)NCc1ccc2c(c1)OCO2 (configuration not stated)	-	-	-	-	.	.
O=C(NCCc1c[nH]c2ccccc12)C(=O)NCC1OCCN1S(=O)(=O)c1ccc(F)cc1 (configuration not stated)	-	-	-	-	.	.
COc1ccccc1NC(=S)N(Cc1cccs1)C1CCCC1	-	-	-	-	.	.
Cc1cc(C)n2nc(SC(C)C(=O)N3CCOCC3)nc2n1 (configuration not stated)	-	-	37	-	-	-
O=C(CCC(=O)c1cccs1)OCC(=O)c1ccc(F)cc1	-	-	-	-	.	.
SMILES	HTR5A ag	MOR-DOR ag	MOR-DOR inv ag-1	HTR5A inv ag	OPRM1-D1 inv cf	HTR5A inv count	others
Cc1ccc(OCCN2C(=O)C(=O)c3cccc(C)c32)cc1	-	-	42.3	-	-	-
Cc1nc(NC(=O)c2cccs2)ccc1Br	-	-	-	-	.	.
Cc1cc(C)n(CCCNC(=O)COc2ccc([N+](=O)[O-])cc2)n1	-	-	-	-	.	.
Cc1cc(NC(=O)CSCC(=O)N(c2ccc(F)cc2)C(C(=O)NC2CCCCC2)c2ccc(O)c(O)c2)no1 (configuration not stated)	-	-	-	-	.	.
COc1ccc(CC(=O)Nc2nnc(SCc3ccccc3)s2)cc1S(=O)(=O)N1CCOCC1	-	-	-	-	.	.
O=C(Cn1cnc2c(nnn2Cc2ccc(F)cc2)c1=O)N1CCCCC1	-	-	-	-	.	.
Cn1c(=O)[nH]c(=O)c2c1nc(N1CCNCC1)n2Cc1ccccc1	-	-	-	-	.	.
COc1cc(CC(=O)Nc2ccc(Cl)c(C(F)(F)F)c2)cc(OC)c1OC	-	-	-	-	.	.
CC(=O)NC1C(=O)Nc2c1cccc2C(F)(F)F (configuration not stated)	-	-	30.4	-	-	-
Cc1cccc(NC(=O)NNC(=O)CCc2ccccc2)c1	-	-	-	-	.	.
CC1=C/C(=C(/c2ccc(O)c(C)c2)c2ccccc2S(=O)(=O)O)C=CC1=O	-	-	29	-	-	-
CCc1ccccc1NC(=O)C(Cc1cccc(OC)c1OC)c1nn[nH]n1 (configuration not stated)	-	-	-	-	.	.
Cc1ccc(C(=O)Nc2ccccc2[N+](=O)[O-])cc1S(=O)(=O)N1CCOCC1	-	-	39	-	-	-
Oc1c(C=Nc2ccccc2Cl)[nH]c2ccccc12	-	-	48.4	-	-	-
COc1cc2nc(CN(C)CC(=O)Nc3ccc(N4CCOCC4)cc3)[nH]c(=O)c2cc1OC	-	-	-	-	.	.
Cc1nn(CCC(=O)NNC(=S)Nc2ccccc2)c(C)c1Br	-	-	29.9	-	-	-
C[C@H](NC(=O)COc1ccccc1)C(=O)OCC(=O)c1cc2ccccc2o1	-	-	80.0	33.3	-	-
O=C1/C(=C/c2ccccc2)Nc2ccccc21	-	-	36	-	-	-
CCOc1cc2[nH]c(=S)n(CCOC)c(=O)c2cc1OCC	-	-	-	-	.	.
O=C(CNCC1CCCO1)Nc1ccc(N2CCCCCC2)cc1 (configuration not stated)	-	-	-	-	.	.
CC1CCCN(c2ccc(/C=C(\C#N)c3nn(-c4ccccc4)c(N)c3C#N)cc2[N+](=O)[O-])C1 (configuration not stated)	-	-	29	-	-	-
COc1ccc(CNC(=O)[C@@H]2CC=C[C@@H]3CCN(Cc4ccc(Cl)c(Cl)c4)C(=O)[C@@H]32)cc1	-	-	-	-	.	.
c1ccc(C2OC3c4cccc5cccc(c45)C3N2c2ccccc2)cc1 (configuration not stated)	-	-	38	-	-	-
CCn1c(SCC(=O)NC(C)c2ccccc2)nc2ccccc21 (configuration not stated)	-	-	-	-	.	.
CC1(C)CC(CC(=O)NC(=S)Nc2ccc([N+](=O)[O-])cc2)C(=O)O1 (configuration not stated)	-	-	34.6	-	-	-
